hcDAF12 agonist: H. contortus DAF-12 nuclear receptor activators, primary screen, cell-based, luminescence, HEK293, lit1-tk-luc reporter | 370,000 tested, 1.4% active | AID 652067, 2013 | HEK293 hcDAF-12 lit1-tk-luc reporter; 0% DMSO, 100% Δ7-dafachronic acid | activation, % at 6.8 µM;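 active means activation above the mean of all tested compounds plus 3 SD, cut at about 5.5% in these data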;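 further: 100% = response to 3 µM Δ7-dafachronic acid high control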
hgDAF12 agonist: H. glycines DAF-12 receptor agonists, primary screen, cell-based, luminescence, HEK293, GAL4 fusion, UAS-luciferase; Nuclear hormone receptor DAF-12 (Heterodera glycines), GAL4 fusion; HEK293 GAL4-hgDAF12 UAS-luciferase reporter, agonist luminescence; normalized to butyrate control; activation, % at 6.8 µM; 370,000 tested, 1.8% active;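 active means activation above a cutoff set at the mean of all screened compounds plus 3 SD, cut at about 10% in these data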;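 further: 0% = DMSO wells and 100% = sodium butyrate wells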
DAX1 inh-1: DAX1 (NR0B1) inhibitors, primary screen, cell-based, HEK293, Gal4-DAX1, luciferase luminescence. 340,000 tested, 0.99% active. inhibition, % at 6.75 µM. AID 504766, 2011. HEK293 Gal4-DAX1 luciferase reporter;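 active means inhibition above the mean over all tested compounds plus 3 SD, cut at about 4.2% in these data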;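 further: 0% = DAX1-transfected cells with DMSO and 100% = empty-vector control cells with DMSO; inhibition shows as a rise in luminescence from relieved DAX1 repression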
Target sequence (P51843 207-470 limits assumed): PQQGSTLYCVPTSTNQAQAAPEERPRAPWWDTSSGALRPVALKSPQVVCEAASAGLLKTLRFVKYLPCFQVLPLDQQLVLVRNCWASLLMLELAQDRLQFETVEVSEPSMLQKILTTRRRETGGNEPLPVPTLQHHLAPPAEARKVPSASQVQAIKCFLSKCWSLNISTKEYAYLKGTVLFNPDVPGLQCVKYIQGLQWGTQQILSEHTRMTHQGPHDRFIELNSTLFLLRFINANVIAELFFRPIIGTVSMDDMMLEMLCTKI
ssDAF-12 act: S. stercoralis DAF-12 nuclear receptor activators, primary screen, cell-based, luminescence, HEK293, GRIP1 co-expression, lit1-tk-luc; Nuclear hormone receptor DAF-12 (Strongyloides stercoralis); AID 652126, 2013; HEK293 ssDAF-12/GRIP1 lit1-tk-luc reporter; % of 3 µM dafachronic acid response; 370,000 tested, 1% active; activation, % at 6.8 µM;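 active means activation above the mean over all tested compounds plus 3 SD, cut at about 0.9% in these data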;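 further: 0% = DMSO-only wells and 100% = 3 µM delta7-dafachronic acid wells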
PolyA inh: polyadenylation inhibitors in yeast reporter cells, primary screen, luminescence, S. cerevisiae. S. cerevisiae SKY197-pL101 polyadenylation reporter, beta-gal luminescence; efflux-impaired pdr1/pdr3 knockout yeast; score 100 = 6 SD above DMSO. activity score, % at 12 µM. 300,000 tested, 0.02% active. AID 1875, 2009;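 active means lowest replicate activity score at least 50, where 100 means six control SD above control mean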;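 further: yeast exposed to compound for 9 h at 30 °C; higher score means more reporter readthrough which indicates perturbed polyadenylation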
DAX1 inh-2: DAX1 (NR0B1) inhibitors on StAR promoter, primary screen, cell-based, luminescence, SF-1 (NR5A1), full-length DAX-1; 370,000 tested, 1.1% active; inhibition, % at 6.8 µM; HEK293T StAR-luciferase reporter, SF-1/DAX-1 repression relief;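 active means inhibition above the mean over all tested compounds plus 3 SD, cut at about 3.6% in these data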;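 further: 0% = DAX-1 cells with DMSO and 100% = cells lacking DAX-1 with DMSO; higher inhibition means more luminescence from relief of DAX-1 repression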
LXRb hcDAF ctr: LXR agonists, Gal4 luciferase reporter, confirmation, counter-screen for hcDAF-12 agonist project, cell-based, luminescence, HEK293, H. contortus campaign; shares compounds with hcDAF12 agonist; 3,400 tested, under 10 active; AID 743027, 2013; HEK293 Gal4-LXR tk-luc reporter, 24 h; normalized: DMSO 0%, positive control 100%; activation, % at 6.8 µM;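 active means mean percent activation of the reporter above a cutoff set as the average over tested compounds plus their standard deviation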
Target sequence (P55055 whole entry, looked up, the tested form may be a part): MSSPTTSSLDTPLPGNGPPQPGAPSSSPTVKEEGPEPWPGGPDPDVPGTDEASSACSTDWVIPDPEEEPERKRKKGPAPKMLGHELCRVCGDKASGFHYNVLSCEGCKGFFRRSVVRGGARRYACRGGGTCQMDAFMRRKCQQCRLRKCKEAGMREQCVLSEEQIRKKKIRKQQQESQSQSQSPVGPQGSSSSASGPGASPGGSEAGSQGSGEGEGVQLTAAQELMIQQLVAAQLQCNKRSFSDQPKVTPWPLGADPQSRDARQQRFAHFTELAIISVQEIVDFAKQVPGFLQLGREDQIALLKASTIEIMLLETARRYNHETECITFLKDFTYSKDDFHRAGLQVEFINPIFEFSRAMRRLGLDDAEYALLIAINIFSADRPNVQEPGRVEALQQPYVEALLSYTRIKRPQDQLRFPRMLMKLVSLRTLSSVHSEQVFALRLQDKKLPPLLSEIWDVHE
hcDAF12 ag: H. contortus DAF-12 receptor agonists, confirmation, cell-based, luminescence, HEK293, lit1-tk-luc, triplicate | HEK293 hcDAF-12 lit1-tk-luc reporter; % of Δ7-dafachronic acid response | activation, % at 6.8 µM | shares compounds with hcDAF12 agonist | 3,400 tested, 61% active;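 active means mean activation across triplicate tests above the threshold derived from the earlier primary screen, cut at about 5.5% in these data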;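 further: 0% = DMSO only wells and 100% = 3 µM Δ7-dafachronic acid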
* marks the source's active call; other numbers are inactive results; . = no result shown. Compounds with a hit are over-represented: about 4.1% of the library has one in this group of screens.

SMILES | hcDAF12 agonist | hgDAF12 agonist | DAX1 inh-1 | ssDAF-12 act | PolyA inh | DAX1 inh-2 | LXRb hcDAF ctr | hcDAF12 ag
COC(=O)c1ccc(N/C=C\C(=O)c2ccc3c(c2)OCO3)cc1 | -0.1 | -1.6 | 1.0 | -1.0 | -13.2 | 1.3 | . | .
Nc1nn2cc(-c3ccc(Br)cc3)nc2c2ccccc12 | 10.8* | 10.3 | 1.5 | 1.6* | 1.8 | 3.1 | 1.1 | 13.9*
Cn1c(-c2nonc2N)nc2ccccc21 | -2.7 | 4.9 | -0.6 | -1.8 | 1.8 | -0.2 | . | .
CC1=NN(c2ccccc2)C(=O)/C1=C/c1ccc[nH]1 | 7.6* | 9.3 | 0.2 | 1.1* | 17.2 | 0.6 | 0.3 | 8.8*
COc1ccc(/C=N/NC(=O)c2ccncc2)cc1OC | -2.0 | -2.2 | -0.4 | -1.0 | -9.2 | 0.1 | . | .
COc1ccccc1-c1nnc(SCc2nc3ccccc3s2)n1C | 8.6* | 1.5 | 2.2 | 0.6 | -17.3 | -0.1 | -0.1 | 2.8
CC(C)(C)c1ccc(C(=O)NCCC(=O)N2CCCC2)cc1 | 7.0* | 12.3* | 3.0 | 0.4 | -4.1 | 1.7 | 0.9 | 4.9
COc1ccc(C(=O)n2nc(C)cc2Nc2ccccc2)cc1 | 8.7* | 5.8 | 2.8 | 1.4* | 5.7 | 0.5 | 0.6 | 9.6*
COC(=O)C[C@@H]1CC[C@H]2[C@H](COc3ccc(NC(=O)Nc4cccc(C#N)c4)cc3C(=O)N2C)O1 | 0.3 | 0.8 | . | -0.8 | . | -1.1 | . | .
CCCCOc1ccc(C(=O)NC2CCCCN(Cc3cccc(C(F)(F)F)c3)C2=O)cc1 (centres undefined) | -5.8 | 2.7 | . | -1.8 | . | -3.8 | . | .
COc1ccc([C@@H]2CC=C(C(=O)O)[C@H](c3ccc(F)cc3)N2S(=O)(=O)c2ccccc2C)cc1 | -1.1 | 0.1 | -0.2 | -1.1 | . | -0.7 | . | .
CCC(=O)Nc1ccc2c(c1)C(=O)N(C)[C@@H]1CC[C@@H](CC(=O)NCc3ccc(OC)cc3)O[C@H]1CO2 | -0.4 | 1.2 | . | -0.4 | . | 0.6 | . | .
COc1cc(C2C3=C(COC3=O)Oc3cc4c(cc32)OCO4)ccc1O (centres undefined) | 2.1 | 0.1 | 0.7 | -1.0 | . | -1.9 | . | .
COc1ccccc1CCn1cnc(-c2ccc(OC)c(OC)c2)c1CC(C)C | -4.8 | -6.8 | . | -2.0 | . | -4.4 | . | .
COc1ccc(NC(=O)c2ccc3ccccc3n2)cc1S(=O)(=O)N1CCCCC1 | 8.9* | 5.2 | 1.4 | 0.1 | -11.7 | 1.6 | 0.1 | 3.9
Cc1cccnc1Nc1nc(-c2ccccc2)cs1 | 13.7* | 12.6* | 4.1 | 1.7* | -1.2 | 3.7* | 2.1 | 13.5*
O=S(=O)(Nc1nc2ccccc2nc1N1CCN(c2ccccc2)CC1)c1ccc(F)cc1 | 8.3* | 0.3 | -1.4 | 0.8 | 9.6 | 0.1 | -0.1 | 5.1
CC1(C)CC(=O)N(CC(=O)NCc2ccccc2)c2ccccc2S1(=O)=O | 13.7* | 1.1 | -0.4 | -1.5 | -5.6 | -0.1 | -0.3 | 0.6
O=C(/C=C/Nc1ccccc1C(=O)O)c1cccs1 | 8.4* | 2.6 | -0.2 | -0.6 | -5.9 | 1.1 | 0.0 | 3.2
O=C(Nc1cccc2cccnc12)c1ccc2c(c1)OCCO2 | 8.7* | 6.9 | 0.1 | -0.3 | -21.9 | 0.3 | 0.6 | 5.7*
CCCCc1ccc(NC(=O)CC(C)(C)C)cc1 | 7.0* | 12.7* | -1.3 | -0.4 | -11.6 | 1.6 | 0.1 | 4.0
COc1ccc(/C=N/NC(=O)CN2CCCC2)cc1 | -0.4 | 3.9 | 0.6 | -1.1 | -10.9 | 0.7 | . | .
CCOC(=O)[C@]12CCCC=C1N(Cc1ccc(OC)cc1)C(=O)[C@@H]2CC(=O)NCCCN1CCCC1=O | -2.3 | -2.8 | . | -1.4 | . | -0.9 | . | .
Cc1ccc2c(c1)Sc1c(ccc3ccccc13)N2 | 13.9* | 20.8* | 4.8* | 3.2* | 4.7 | 3.2 | 1.1 | 8.0*
CCCCNc1nnc(SCC(=O)c2c[nH]c3ccccc23)s1 | 11.6* | -1.2 | 0.8 | -0.2 | 5.4 | 0.6 | -0.1 | 4.6
SMILES | hcDAF12 agonist | hgDAF12 agonist | DAX1 inh-1 | ssDAF-12 act | PolyA inh | DAX1 inh-2 | LXRb hcDAF ctr | hcDAF12 ag
COC(=O)c1ccc2nc(-c3ccc(C)cc3)c(Cc3cccc(F)c3)n2c1 | 1.2 | 1.5 | . | -1.1 | . | 0.2 | . | .
Cc1nc2nc(-c3ccco3)nn2c(C)c1Cl | 6.8* | 2.7 | 1.2 | -0.1 | 1.6 | 0.4 | 0.0 | 4.9
C(=C\c1ccco1)/c1nc2ccccc2[nH]1 | 7.3* | 9.5 | -1.4 | 0.4 | 5.4 | 2.4 | 0.8 | 9.4*
Nc1c(Br)cc2oc(-c3ccccc3)nc2c1Br | 7.4* | 7.5 | 5.0* | 1.1* | -17.7 | 2.0 | 1.2 | 16.9*
O=C(c1ccc(Cl)cc1)c1cnc(-c2ccc(Cl)cc2)s1 | -0.1 | 1.3 | -0.5 | -1.0 | 6.6 | -0.2 | . | .
COCc1n[nH]c(=S)n1-c1ccccc1 | 0.1 | -1.5 | 1.2 | -0.7 | 4.5 | -0.4 | . | .
CCCC(=O)Nc1ccc2oc(-c3ccc(OC)c(Br)c3)nc2c1 | 0.0 | -0.5 | -0.9 | -1.1 | -28.6 | -0.6 | . | .
CCCCCN1CCCCC(NC(=O)Cc2ccccc2)C1=O (centres undefined) | -2.0 | -4.3 | . | -1.0 | . | 0.1 | . | .
O=C(CC(SCCO)c1ccc([N+](=O)[O-])cc1)c1ccco1 (centres undefined) | 7.1* | 0.4 | 0.1 | -1.8 | 8.8 | -1.4 | 0.1 | 1.2
O=C(N[C@H](Cc1ccccc1)C(=O)N1CCN(c2ncccn2)CC1)[C@H]1O[C@@H](n2ccc(=O)[nH]c2=O)[C@H](O)[C@@H]1O | -0.4 | 2.8 | . | -0.6 | . | -0.9 | . | .
COc1ccc(SCCN2CC[C@@H](C)CCC2=O)cc1 | 1.1 | 0.8 | 1.6 | -1.1 | . | 0.4 | . | .

Source: PubChem BioAssay (several laboratories)
